Experimental data as given in PubChem BioAssay AID1159580 (chemical genetic matrix, 2015).
Values joined by “and” are separate entries in the source; they are usually repeats but may differ in a detail not shown here. Equal values may be shown once. Screen size: about 5,500 compounds; about 2,000 (36%) were called active. Inconclusive results (about 18%) are left out. Rule as the data show it: active = normalized growth mostly below about 0.91 (no sharp cut-off); inconclusive = no clear call, values can overlap the other calls; inactive = mostly above about 0.92. This is one part of the list.

Assay: chemical genetic growth profiling, strain panel (AID 1159580);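 also: tested at 20 µM; growth read once vehicle control cultures reached saturation at 30 °C; 1 = growth at the plate median or of vehicle wells; lower values mean less growth of the strain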
Settings: growth OD

Measured: normalized growth

NNCc1cccc(O)c1
inactive: S. cerevisiae deletion strains, locus YAL013W, strain DEP1, stronger effect = lower value 0.994 | S. cerevisiae deletion strains, locus YAL040C, strain CLN3, stronger effect = lower value 1.08 | S. cerevisiae deletion strains, locus YBR021W, strain FUR4, stronger effect = lower value 1.07 | S. cerevisiae deletion strains, locus YBR229C, strain ROT2, stronger effect = lower value 1 | S. cerevisiae deletion strains, locus YCL029C, strain bik1, stronger effect = lower value 0.988 | S. cerevisiae deletion strains, locus YCL061C, strain MRC1 (second series), stronger effect = lower value 0.984 | S. cerevisiae deletion strains, locus YDL035C, strain GPR1, stronger effect = lower value 0.969 | S. cerevisiae deletion strains, locus YDL074C, strain BRE1, stronger effect = lower value 0.98 | S. cerevisiae deletion strains, locus YDL101C, strain DUN1, stronger effect = lower value 0.994 | S. cerevisiae deletion strains, locus YDL134C, strain PPH21, stronger effect = lower value 0.994 | S. cerevisiae deletion strains, locus YDL192W, strain arf1, stronger effect = lower value 1 | S. cerevisiae deletion strains, locus YDR101C, strain arx1, stronger effect = lower value 0.989 | S. cerevisiae deletion strains, locus YDR150W, strain NUM1, stronger effect = lower value 0.987 and 0.976 | S. cerevisiae deletion strains, locus YDR162C, strain NBP2, stronger effect = lower value 0.987 | S. cerevisiae deletion strains, locus YDR318W, strain mcm21, stronger effect = lower value 1 | S. cerevisiae deletion strains, locus YDR363W, strain ESC2, stronger effect = lower value 1.01 | S. cerevisiae deletion strains, locus YDR388W, stronger effect = lower value 1.01 | S. cerevisiae deletion strains, locus YDR502C, strain sam2, stronger effect = lower value 0.996 | S. cerevisiae deletion strains, locus YEL061C, strain CIN8, stronger effect = lower value 1 | S. cerevisiae deletion strains, locus YER002W, strain NOP16, stronger effect = lower value 0.995 | S. cerevisiae deletion strains, locus YER110C, stronger effect = lower value 0.968 | S. cerevisiae deletion strains, locus YER155C, strain BEM2, stronger effect = lower value 1 | S. cerevisiae deletion strains, locus YER167W, strain BCK2, stronger effect = lower value 0.99 | S. cerevisiae deletion strains, locus YGL078C, strain dbp3, stronger effect = lower value 0.99 | S. cerevisiae deletion strains, locus YGL086W, strain mad1, stronger effect = lower value 0.984 | S. cerevisiae deletion strains, locus YGL248W, strain PDE1, stronger effect = lower value 0.996 | S. cerevisiae deletion strains, locus YGR078C, strain PAC10, stronger effect = lower value 1 | S. cerevisiae deletion strains, locus YGR135W, strain pre9, stronger effect = lower value 1.02 | S. cerevisiae deletion strains, locus YGR229C, strain SMI1, stronger effect = lower value 1.01 | S. cerevisiae deletion strains, locus YGR252W, strain gcn5, stronger effect = lower value 0.992 | S. cerevisiae deletion strains, locus YHR030C, strain SLT2, stronger effect = lower value 0.994 | S. cerevisiae deletion strains, locus YHR079C, strain IRE1 (second series), stronger effect = lower value 0.987 | S. cerevisiae deletion strains, locus YHR094C, strain hxt1, stronger effect = lower value 0.99 | S. cerevisiae deletion strains, locus YHR129C, strain ARP1, stronger effect = lower value 0.993 | S. cerevisiae deletion strains, locus YHR200W, strain rpn10, stronger effect = lower value 0.986 | S. cerevisiae deletion strains, locus YIL066C, strain RNR3, stronger effect = lower value 0.99 | S. cerevisiae deletion strains, locus YIL073C, strain SPO22, stronger effect = lower value 0.92 | S. cerevisiae deletion strains, locus YIL125W, strain kgd1, stronger effect = lower value 0.971 | S. cerevisiae deletion strains, locus YIR030C, strain dcg1, stronger effect = lower value 0.989 | S. cerevisiae deletion strains, locus YJL095W, strain BCK1, stronger effect = lower value 1.01 | S. cerevisiae deletion strains, locus YJL134W, strain LCB3, stronger effect = lower value 0.987 | S. cerevisiae deletion strains, locus YJL168C, strain set2, stronger effect = lower value 0.981 | S. cerevisiae deletion strains, locus YJL187C, strain SWE1 (second series), stronger effect = lower value 0.991 | S. cerevisiae deletion strains, locus YJR043C, strain POL32, stronger effect = lower value 0.974 | S. cerevisiae deletion strains, locus YJR075W, strain HOC1, stronger effect = lower value 0.99 | S. cerevisiae deletion strains, locus YKL009W, strain mrt4, stronger effect = lower value 0.966 | S. cerevisiae deletion strains, locus YKL068W, stronger effect = lower value 0.98 | S. cerevisiae deletion strains, locus YKL085W, strain MDH1 (second series), stronger effect = lower value 0.991 | S. cerevisiae deletion strains, locus YKL085W, strain MDH1, stronger effect = lower value 0.991 | S. cerevisiae deletion strains, locus YKL190W, strain CNB1, stronger effect = lower value 1 | S. cerevisiae deletion strains, locus YKR001C, strain vps1, stronger effect = lower value 1 | S. cerevisiae deletion strains, locus YLR039C, strain RIC1, stronger effect = lower value 0.928 | S. cerevisiae deletion strains, locus YLR058C, strain SHM2, stronger effect = lower value 0.994 | S. cerevisiae deletion strains, locus YLR102C, strain apc9, stronger effect = lower value 0.982 | S. cerevisiae deletion strains, locus YLR262C, strain YPT6, stronger effect = lower value 0.892 | S. cerevisiae deletion strains, locus YLR268W, strain sec22, stronger effect = lower value 1.01 | S. cerevisiae deletion strains, locus YLR330W, strain CHS5, stronger effect = lower value 0.987 | S. cerevisiae deletion strains, locus YLR342W, strain FKS1 (second series), stronger effect = lower value 0.965 | S. cerevisiae deletion strains, locus YLR371W, strain rom2, stronger effect = lower value 0.967 | S. cerevisiae deletion strains, locus YLR418C, strain cdc73, stronger effect = lower value 1.03 | S. cerevisiae deletion strains, locus YML016C, strain PPZ1, stronger effect = lower value 0.993 | S. cerevisiae deletion strains, locus YML032C, strain rad52, stronger effect = lower value 0.974 | S. cerevisiae deletion strains, locus YML124C, strain tub3, stronger effect = lower value 0.999 | S. cerevisiae deletion strains, locus YMR078C, strain ctf18, stronger effect = lower value 1 | S. cerevisiae deletion strains, locus YMR223W, strain ubp8, stronger effect = lower value 0.988 | S. cerevisiae deletion strains, locus YMR263W, strain SAP30, stronger effect = lower value 1 | S. cerevisiae deletion strains, locus YMR307W, strain GAS1, stronger effect = lower value 1.01 | S. cerevisiae deletion strains, locus YNL067W, strain RPL9B, stronger effect = lower value 0.994 | S. cerevisiae deletion strains, locus YNL128W, strain TEP1, stronger effect = lower value 1.01 and 0.986 | S. cerevisiae deletion strains, locus YNL153C, strain GIM3, stronger effect = lower value 1.02 and 1.01 | S. cerevisiae deletion strains, locus YNL175C, strain NOP13, stronger effect = lower value 0.994 | S. cerevisiae deletion strains, locus YNL197C, strain WHI3, stronger effect = lower value 1.01 | S. cerevisiae deletion strains, locus YNL224C, strain SQS1, stronger effect = lower value 0.987 | S. cerevisiae deletion strains, locus YNL233W, strain BNI4, stronger effect = lower value 1.01 | S. cerevisiae deletion strains, locus YNL250W, strain rad50, stronger effect = lower value 0.969 | S. cerevisiae deletion strains, locus YNL271C, strain bni1, stronger effect = lower value 0.98 | S. cerevisiae deletion strains, locus YNL298W, strain CLA4, stronger effect = lower value 1 | S. cerevisiae deletion strains, locus YNL307C, strain MCK1, stronger effect = lower value 0.997 | S. cerevisiae deletion strains, locus YNL322C, strain KRE1, stronger effect = lower value 0.991 and 0.996 | S. cerevisiae deletion strains, locus YNR052C, strain pop2, stronger effect = lower value 0.981 | S. cerevisiae deletion strains, locus YOL006C, strain TOP1, stronger effect = lower value 0.996 | S. cerevisiae deletion strains, locus YOL012C, strain htz1 0.847 | S. cerevisiae deletion strains, locus YOL147C, strain pex11, stronger effect = lower value 1 | S. cerevisiae deletion strains, locus YOR061W, strain CKA2, stronger effect = lower value 0.993 | S. cerevisiae deletion strains, locus YOR069W, strain VPS5, stronger effect = lower value 1 | S. cerevisiae deletion strains, locus YOR083W, strain WHI5 (second series), stronger effect = lower value 0.953 | S. cerevisiae deletion strains, locus YOR136W, strain idh2, stronger effect = lower value 0.994 | S. cerevisiae deletion strains, locus YOR144C, strain elg1, stronger effect = lower value 0.994 | S. cerevisiae deletion strains, locus YOR184W, strain ser1, stronger effect = lower value 0.974 | S. cerevisiae deletion strains, locus YOR316C, strain cot1, stronger effect = lower value 0.994 | S. cerevisiae deletion strains, locus YPL055C, strain LGE1, stronger effect = lower value 1 | S. cerevisiae deletion strains, locus YPL241C, strain CIN2, stronger effect = lower value 0.967 | S. cerevisiae deletion strains, locus YPR119W, strain clb2, stronger effect = lower value 0.998 | S. cerevisiae deletion strains, locus YPR141C, strain kar3, stronger effect = lower value 0.998 | S. cerevisiae deletion strains, locus YPR163C, strain tif3, stronger effect = lower value 1 | S. cerevisiae deletion strains, locus YPR167C, strain met16, stronger effect = lower value 0.999 | S. cerevisiae deletion strains, strain wtn01, stronger effect = lower value 0.994 | S. cerevisiae strains, strain wild type, stronger effect = lower value 0.994
